# Compound activity: PubChem BioAssay, National Center for Advancing Translational Sciences (NCATS)
# An excerpt weighted towards active compounds, which were near 7.4% of everything screened.
# Luc counter – Counterscreen for Luciferase (Kinase-Glo TM) Inhibition. Luciferin 4-monooxygenase (Photuris pensylvanica), Q27757. AID 1379, 2008. Potency, µM (series often up to 38.3 µM), inactives show top-dose activity change, negative = inhibition, actives largely listed as inhibitors. Kinase-Glo luciferase, ATP luminescence, 8 min. hit rate 0.28% among 200,000; note: % is set by controls: 0 for no effect and ±100 for the full control effect; nearly all actives have a fitted effect of over 60% in size
#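 Kinase-Glo luciferase light output from ATP and luciferin was measured with 10 uM ATP, within the enzyme's linear range. Buffer: 50 mM imidazole pH 7.2, 50 mM KCl, 7 mM MgCl2, 0.01% Tween 20, 0.05% BSA; luminescence read after 8 min at ambient temperature.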
# SMN2 splice enh – qHTS Assay for Enhancers of SMN2 Splice Variant Expression | Potency, µM (series often up to 46.1 µM), without a hit: at the top dose activity change, positive = activation, usual class: activators | HEK293 SMN2-luciferase splicing reporter, luminescence, 30-36 h | hit rate 2.8% among 210,000; note: % of control where 0% means no effect; nearly all actives have a fitted effect of over 55% in size
#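 HEK293 cells carry an SMN2 minigene-luciferase reporter in which exon 7 inclusion puts luciferase in frame. Cells were seeded at 2000 cells/well, attached for 10-12 hours, then exposed to compounds for 30-36 hours at 37C before ONE-Glo luminescence.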
# FLuc modulator – qHTS profiling assay for firefly luciferase inhibitor/activator using purifed enzyme and Km concentrations of substrates (counterscreen for miR-21 project); Luciferin 4-monooxygenase (Photinus pyralis), P08659; purified FLuc, Km substrates, luminescence inhibition; Potency, µM (top dose mostly 57.5 µM), for the others: at the top dose activity change, negative = inhibition, usual class: inhibitors; hit rate 6.9% among 360,000;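 note: plate controls were vehicle for no effect and reference inhibitor for full effect; nearly all actives have a fitted effect of over 55% in size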
# Target sequence (P08659 whole entry, looked up): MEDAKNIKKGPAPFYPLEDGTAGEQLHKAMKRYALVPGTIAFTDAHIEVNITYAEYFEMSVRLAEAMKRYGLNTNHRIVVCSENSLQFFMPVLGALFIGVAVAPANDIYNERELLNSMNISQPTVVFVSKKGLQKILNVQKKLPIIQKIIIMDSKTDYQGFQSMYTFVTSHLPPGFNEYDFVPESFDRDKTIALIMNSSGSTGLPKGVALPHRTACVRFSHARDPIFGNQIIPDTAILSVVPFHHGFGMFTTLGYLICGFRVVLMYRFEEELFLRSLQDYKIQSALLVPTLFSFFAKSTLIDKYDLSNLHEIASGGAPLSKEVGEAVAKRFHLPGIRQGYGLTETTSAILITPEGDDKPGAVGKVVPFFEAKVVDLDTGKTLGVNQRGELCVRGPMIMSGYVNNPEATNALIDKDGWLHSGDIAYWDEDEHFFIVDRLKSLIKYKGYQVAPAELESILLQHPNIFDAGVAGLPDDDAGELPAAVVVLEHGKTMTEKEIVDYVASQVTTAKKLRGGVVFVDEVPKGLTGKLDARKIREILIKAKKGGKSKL
#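 Purified P. pyralis luciferase, 10 nM final, with Km-level 10 uM D-luciferin and 10 uM ATP in 50 mM Tris acetate pH 7.5, 10 mM Mg acetate, 0.01% Tween-20, 0.05% BSA; 6-point qHTS titration about 60 µM downward; luminescence read.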
# ELG1 genotox – qHTS screen for small molecules that induce genotoxicity in human embryonic kidney (HEK293T) cells expressing luciferase-tagged ELG1; HEK293T ELG1-luciferase reporter, luminescence, 16 h; Potency, µM (top dose mostly 46 µM), for inactives: at the highest dose activity change, positive = activation, hits mostly activators; hit rate 1.3% among 330,000; note: % of control where 0% means no effect; nearly all actives have a fitted effect of over 60% in size
#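 Cells (2,000/well) expressing the ELG1-luciferase fusion are dosed by pin tool and kept 16 hr at 37 °C, 5% CO2. Signal comes from ONE-Glo luciferase reagent after 30 min at room temperature.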
# NPC1 prom act – qHTS Assay for NPC1 Promoter Activators; Huh7 NPC1 promoter luciferase reporter, 24 h; hit rate 2.4% among 320,000; AID 485313, 2010; Potency, µM (doses to about 9.22 µM), inactives show top-dose activation, hits mostly activators; note: % of control where 0% means no effect; nearly all actives have a fitted effect of over 60% in size
#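 Luminescence read-out of NPC1 promoter-driven luciferase in stably transfected Huh7 cells; compounds delivered in DMSO and left 24 h at 37C, 5% CO2, qHTS titration format.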
# Rab9 prom act – qHTS Assay for Rab9 Promoter Activators | hit rate 2.8% among 320,000 | Huh7 Rab9 promoter-luciferase reporter, luminescence, 24 h | AID 485297, 2010 | Potency, µM (top dose mostly 9.22 µM), inactives show at the top dose activation, negative = inhibition, actives largely listed as activators; note: % of control where 0% means no effect; nearly all actives have a fitted effect of over 60% in size
#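 Measured in stably transfected Huh7 cells bearing a Rab9 promoter–luciferase construct: 24 h compound treatment at 37 °C, followed by luminescence detection.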
# * = called active by the depositor; ? = inconclusive; . = not tested or not shown; [ ] = dose if it differs, or a comment. Calls come from the whole dose curve; as a rule, active = well fitted curve in the direction sought with a large enough effect; inconclusive = small, poorly fitted or top-dose-only effect, or another doubt; inactive = no such curve, though single readings can be large; an effect the other way counts as inactive or inconclusive. Potency is the fitted concentration of half-maximal effect.
SMILES,Luc counter,SMN2 splice enh,FLuc modulator,ELG1 genotox,NPC1 prom act,Rab9 prom act
CCOc1ccc(C(=O)Nc2cccc(-c3nc4cc(Cl)cc(Cl)c4o3)c2)cc1,.,3%,6%,.,.,.
COc1cc(CNCCSc2nnnn2C)ccc1OCc1ccc(C)cc1,.,19%,?,.,.,.
Cc1ccc(C(=O)COc2ccccc2N2C(=O)c3ccccc3C2=O)cc1,0%,20µM*,-3%,?,?,?
C/C(=C\C[Si](C)(C)C)CCC=O,1%,-9%,.,.,.,.
CSc1nc(-c2ccc(Cl)cc2)nn1S(=O)(=O)c1ccc(Cl)cc1,3%,11µM*,-19%,?,26%,3.5µM*
O=C(Nc1ccc(Br)cc1)c1ccccc1Br,.,.,11µM*,?,1.4µM*,3.2µM*
Cc1ccc(-c2nc3cc(NC(=O)C(C)C)ccc3o2)cc1C,?,?,0.27µM*,?,0.35µM*,0.13µM*
Cc1c(CCNC(=O)Cc2ccccc2)sc2nc(-c3ccc(F)cc3)nn12,.,.,-14%,.,.,.
O=C(Nc1ccccn1)c1ccc(S(=O)(=O)N2CCCCCC2)cc1,.,.,17µM*,9.2µM*,?,?
COc1ccc(CCNC(=O)CCCCn2c(=O)c3ccccc3n(Cc3cc(C)ccc3C)c2=O)cc1OC,.,1%,-2%,.,.,.
CCc1ccccc1Nc1nc2ccccc2c2nncn12,.,-5%,-1%,.,.,.
CC1CCC2(CC1)NC(=O)N(CC(=O)Nc1ccc3c(c1)OCCO3)C2=O (stereo unspecified),3%,?,27µM*,?,?,3.5µM*
CC(=O)N/C(N)=N/c1nc2cc([N+](=O)[O-])ccc2o1,.,.,?,?,?,3.2µM*
CC1CCN(c2ccc(NC(=S)NC(=O)c3ccco3)cc2)CC1,0%,-43%,12µM*,1%,14%,?
COc1ccc(NC(=O)CC2C(=O)N(c3ccccc3)C(=O)N2CCc2sccc2C)cc1 (stereo unspecified),.,14%,-15%,.,.,.
N#Cc1ccc(C23CC4(C2)[C@H](CN(Cc2cccnc2)[C@@H]4c2ccccc2)C3c2ccc(C(F)(F)F)cc2)cc1 (stereo partly specified),0%,-39%,.,.,.,.
CCCCN1C(=O)CC(Nc2ccc(CC)cc2)C1=O (stereo unspecified),-1%,?,13µM*,16µM*,12%,25%
Cn1c(O)c(N=NC(=O)c2cc(-c3cccs3)nc3ccccc23)c2ccccc21,-3%,-27%,2.7µM*,-9%,3%,-2%
CCCCc1ccc(-c2csc(/C(C#N)=C\c3ccco3)n2)cc1,4%,-25%,-23%,1%,-1%,-1%
Cc1cc(Cl)ccc1OCC(=O)Nc1c(C(=O)c2ccccc2)oc2ccccc12,.,-4%,-2%,.,.,.
O=C(COc1ccc2c(-c3ccccc3)cc(=O)oc2c1)NCC1CCC(C(=O)O)CC1 (stereo unspecified),.,.,21µM*,4%,-6%,-4%
COc1ccc(Cl)cc1NC(=O)c1cc(S(=O)(=O)N(C)Cc2ccccc2)ccc1F,.,.,-9%,.,.,.
Cc1c(O)ccc(-c2n[nH]c(C(=O)O)c2-c2nc3ccccc3s2)c1O,.,.,17µM*,13%,0%,16%
CC(=O)NC12CC3CC(C1)CC(C(=O)Nc1nc4ccc(F)cc4s1)(C3)C2,.,.,13µM*,-1%,?,?
Cc1ccc(S(=O)(=O)N2CCN(c3ncnc4c3cnn4-c3ccccc3)CC2)cc1,1%,-6%,0%,2%,-3%,5%
SMILES,Luc counter,SMN2 splice enh,FLuc modulator,ELG1 genotox,NPC1 prom act,Rab9 prom act
Cc1ccc2c(c1)c(N=Nc1cccc(C(=O)O)c1)c(O)n2C,.,.,15µM*,6%,17%,-1%
CS(=O)(=O)Oc1ccc2c(c1)O/C(=C\c1cccc([N+](=O)[O-])c1)C2=O,.,.,-3%,-1%,3%,-1%
CCn1nnc2cc(C(=O)NCCc3ccccc3F)ccc21,.,.,1.1µM*,?,0.32µM*,0.4µM*
CCOc1ccccc1N(CC(=O)Nc1ccc(OC)c(Cl)c1)S(=O)(=O)c1ccccc1,.,.,-7%,.,.,.
COc1ccc(OCC(=O)N/N=C/c2ccc(N(C)C)cc2)cc1,-3%,13%,13µM*,0%,0%,3%
O=C(CSc1nnc(-c2ccccc2O)o1)N1CCOCC1,.,.,?,?,?,3.2µM*
CN(C)c1ccc(N/C=C/C(=O)c2ccc(F)cc2)cc1,?,10µM*,0.48µM*,2.1µM*,3.2µM*,2.5µM*
Cc1cccc(NC(=O)c2cc(-c3cc(Cl)ccc3O)n[nH]2)c1,.,.,?,18%,2.2µM*,?
C=CCSc1nnc(-c2ccccc2N=Cc2c(C)[nH]n(-c3ccccc3)c2=O)c(=O)[nH]1,-1%,-2%,?,-8%,6%,-4%
COc1ccc(CC(=O)Nc2nc(-c3cc(OC)ccc3OC)cs2)cc1,-2%,-39%,-3%,-10%,-8%,-5%
CCOc1cc(Br)cc(C2NC(=O)c3c(sc4c3CCN(C)C4)N2)c1O (stereo unspecified),.,4%,?,.,.,.
COc1ccc(-c2nc3nc(C)cc(=O)n3[nH]2)cc1,-8%,1%,17µM*,3%,-3%,18%
CN(C)C(=O)CCCc1nc(-c2ccc(Cl)cc2)no1,-5%,14%,?,15µM*,?,3.2µM*
CC(C)CC(=O)N=Nc1c(O)[nH]c2ccccc12,3%,-4%,-8%,?,27%,?
COc1cc(OC)cc(-c2sc3ccccc3c(=O)c2I)c1,5%[39.9 µM],.,.,.,.,.
Cc1ccc(Nc2nc(COC(=O)C3CC3)cs2)cc1,-2%,?,4.3µM*,?,?,3.2µM*
O=C(Nn1nnnc1Nc1ccccc1)C12CC3CC(CC(C3)C1)C2,1%,22µM*,-2%,-4%,-1%,-4%
Cc1ccnc(NC(=O)c2ccc(S(=O)(=O)N3CCCCC3)cc2)c1,.,.,-9%,-1%,3%,1%
CCCCN(CC)CCNC(=O)c1c(C)oc2ncnc(N3CCOCC3)c12,.,.,-4%,.,.,.
CCc1cccc(NC(=O)C2CCCN2S(=O)(=O)c2ccc3nc(-c4ccccc4)[nH]c3c2)c1 (stereo unspecified),.,.,-13%,.,.,.
COc1ccc(-c2cc(C(=O)Nc3cccc(Cl)c3)no2)cc1,.,.,0.76µM*,1.8µM*,1µM*,1.1µM*
